# Results from ChEMBL document CHEMBL3988442, “University of Dundee, Small-Polar-MMV Screening Library” (2021).
# About 960 (1.5%) of roughly 66,000 compounds showed an effect of 50% or more. The sample holds strong results, similar compounds and a random draw of the others, so the mix is not that of the screen.
# Tested on: Trypanosoma brucei
# Test: Trypanosoma brucei 72 hour study
# Format: functional, organism-based
# Set-up: scale not given: in the data most compounds retested in dose-response had high values
smiles,measurement,setting,value
CCNC(=O)Nc1ccc(N2CCC(OC)CC2)c(C(F)(F)F)c1,Percent Effect,"30 µM, 30.03 µM",-0.4307%
COc1ccc(CN2CCc3[nH]nc(C(=O)N(C)C)c3C2)cc1.O=C(O)C(F)(F)F,Percent Effect,"30.3 µM, […]",4.36%
COc1ccc(F)c(CN(CCCn2ccnc2)Cc2ccc(C)s2)c1.O=C(O)CC(O)(CC(=O)O)C(=O)O,Percent Effect,"30.3 µM, […]",-24.6%
CN(CC(=O)NC(Cc1ccsc1)c1cccnc1)Cc1cccnc1.Cl (stereo unspecified),Percent Effect,"30.3 µM, […]",-0.9311%
CC(C)c1nnc(CN(C)C(c2ccc(F)cc2)c2cccnc2)o1 (stereo unspecified),Percent Effect,"30 µM, 30.03 µM",-53.44%
CC(C)c1noc(CN(C)C(c2ccc(F)cc2)c2cccnc2)n1 (stereo unspecified),Percent Effect,"30 µM, 30.03 µM",70.75%
CN(Cc1nnc(C2CC2)o1)C(c1ccc(F)cc1)c1cccnc1 (stereo unspecified),Percent Effect,"30 µM, 30.03 µM",-93.52%
Cc1noc(NCc2ccc(F)cc2F)n1,Percent Effect,"30.3 µM, […]",72.2%
Cc1noc(NCc2ccc(F)cc2)n1,Percent Effect,"30.3 µM, […]",55.37%
CC(C)(C)c1nnc(NCc2ccc(F)cc2)o1,Percent Effect,"30 µM, 30.03 µM",-100%
Cc1noc(NCc2cn(C)nc2-c2ccncc2)n1,Percent Effect,"30 µM, 30.03 µM",-13.42%
COCc1cc(NCc2cc(F)ccc2F)n2nccc2n1,Percent Effect,"30 µM, 30.03 µM",-36.1%
Cc1noc(CS(=O)(=O)c2cc(F)ccc2F)n1,Percent Effect,"30.3 µM, […]",-4.369%
Cc1noc(NCc2cc(F)ccc2F)n1,Percent Effect,"30.3 µM, […]",50.55%
Cc1nnc(NCc2ccc(F)cc2)o1,Percent Effect,"30 µM, 30.03 µM",-52.4%
Cc1noc(NCc2cn(C)nc2-c2cccnc2)n1,Percent Effect,"30 µM, 30.03 µM",-14.18%
Cc1occc1C(=O)N1CCc2c(CNS(C)(=O)=O)cncc2C1.Cl,Percent Effect,"30.3 µM, […]",-7.203%
CN(C)C[C@]12COC[C@H]1CN(C(=O)Cc1ccc3c(c1)OCO3)C2.O=C(O)C(F)(F)F,Percent Effect,"30 µM, 30.03 µM",24.04%
Cn1ncc2c(NC3CCSC3)nc(-c3ccncc3)nc21 (stereo unspecified),Percent Effect,"30.3 µM, […]",38.84%
CC(=O)N1CCN(Cc2cccs2)CC2(CC(=O)N(C)C2)C1.O=C(O)C(F)(F)F (stereo unspecified),Percent Effect,"30.3 µM, […]",-45.81%
CN1CC(=O)N(c2ccsc2)CC12CCN(C(=O)c1cccn1C)C2.O=C(O)C(F)(F)F (stereo unspecified),Percent Effect,"30 µM, 30.03 µM",-33.31%
Cc1noc([C@@H]2CCO[C@@H]3CCN(Cc4ccc(C)s4)C[C@@H]32)n1.O=C(O)C(F)(F)F,Percent Effect,"30 µM, 30.03 µM",1.711%
O=C(O)C(F)(F)F.O=C(O)c1c(-c2cncnc2)ncc2c1CCN(CC1CCOC1)C2 (stereo unspecified),Percent Effect,"30.3 µM, […]",-18.52%
CCn1ncc2c1C(COCC1CC1)CN(c1ccncn1)C2.O=C(O)C(F)(F)F.O=C(O)C(F)(F)F (stereo unspecified),Percent Effect,"30 µM, 30.03 µM",-5.077%
O=C1CCCN1C(CNS(=O)(=O)C1CC1)Cc1cccc(F)c1 (stereo unspecified),Percent Effect,"30 µM, 30.03 µM",7.214%
COCCN1CCCC(c2nc(C)n3c(C)c(C)sc23)C1 (stereo unspecified),Percent Effect,"30.3 µM, […]",-27.06%
Cc1sc2c(C3CCCN(C(C)C)C3)nc(C)n2c1C (stereo unspecified),Percent Effect,"30.3 µM, […]",-21.43%
Cc1sc2c(C3CCCN(S(C)(=O)=O)C3)nc(C)n2c1C (stereo unspecified),Percent Effect,"30.3 µM, […]",73.25%
O=C(O)C(F)(F)F.c1cncc(CN2Cc3nccn3CC(Cn3cncn3)C2)c1 (stereo unspecified),Percent Effect,"30 µM, 30.03 µM",-73.02%
Cc1cccc(C2(CNC(C)c3nnc(C)o3)CCCC2)c1 (stereo unspecified),Percent Effect,"30.3 µM, […]",99.4%
Cc1nnc(C(C)NCC2(c3ccc(Cl)cc3)CCCC2)o1 (stereo unspecified),Percent Effect,"30.3 µM, […]",-10.5%
Cc1nnc(C(C)NCC2(c3ccc(Cl)cc3)CCOCC2)o1 (stereo unspecified),Percent Effect,"30.3 µM, […]",-12.99%
Cc1nnc(C(C)NCC2(c3ccc(F)cc3)CCCCC2)o1 (stereo unspecified),Percent Effect,"30.3 µM, […]",9.19%
COc1ccc(C2(CNC(C)c3nnc(C)o3)CCCCC2)cc1 (stereo unspecified),Percent Effect,"30.3 µM, […]",100.1%
COc1cccc(C2(CNC(C)c3nnc(C)o3)CCCC2)c1 (stereo unspecified),Percent Effect,"30.3 µM, […]",-15.21%
Cc1nccc(CNC(=O)NC(c2ncc(C)s2)C2CC2)n1 (stereo unspecified),Percent Effect,"30 µM, 30.03 µM",-69.67%
CN(C)CCOCc1nnc2n1CCN(Cc1ccco1)CC2.O=C(O)C(F)(F)F.O=C(O)C(F)(F)F,Percent Effect,"30.3 µM, […]",-5.145%
CCC1=N[C@@]2(CC[C@@H]3CN(Cc4ccc(C)cc4)C[C@@H]32)C(=O)N1C.O=C(O)C(F)(F)F,Percent Effect,"30.3 µM, […]",-61.95%
O=C(O)C(F)(F)F.O=C1CC2(CCCCN2C(=O)c2ccncc2)CN1CC1CC1 (stereo unspecified),Percent Effect,"30.3 µM, […]",-11.8%
O=C(CCn1cncn1)N1CCCC1c1noc(C2CC2)n1 (stereo unspecified),Percent Effect,10 µM,-39.57%
COCCN1CCC2(CC1)CC(NC(=O)C1CC1)c1ccccc1O2.O=C(O)C(F)(F)F (stereo unspecified),Percent Effect,"30.3 µM, […]",-14.66%
Fc1ccc2[nH]c3c(c2c1)CCN1C(c2ccccn2)N2CCC31CC2 (stereo unspecified),Percent Effect,"30.3 µM, […]",100.3%
Fc1ccc2[nH]c3c(c2c1)CCN1C(c2ccncc2)N2CCC31CC2 (stereo unspecified),Percent Effect,"30.3 µM, […]",100.7%
O=C(N1CCC(OCc2ccccn2)CC1)C1(c2ccc(F)cc2)CC1,Percent Effect,"30 µM, 30.03 µM",-36.15%
CC(=O)NC1CCCc2c1[nH]c1ccc(F)cc21 (stereo unspecified),Percent Effect,"30 µM, 30.03 µM",-27.6%
Fc1ccc2[nH]c(C3CCCN3CCc3ccccn3)nc2c1 (stereo unspecified),Percent Effect,"30 µM, 30.03 µM",22.71%
Cc1nc(Nc2ncccn2)cc(C2CCN(CC(C)C)C2)n1 (stereo unspecified),Percent Effect,"30.3 µM, […]",4.591%
CN(CCCOc1ccccc1Cl)C(=O)CN1C[C@@H]2CC[C@H](CC1=O)N2,Percent Effect,"30.3 µM, […]",-75.76%
COc1ccccc1-c1ncc(CN2C[C@@H](N(C)C)[C@H](C(C)C)C2)s1,Percent Effect,"30.3 µM, […]",89.3%
COc1ccccc1-c1ncc(CN2CCCC[C@H](N(C)C)C2)s1,Percent Effect,"30.3 µM, […]",40.64%
COc1ccccc1-c1ncc(CN2C[C@H](O)[C@@H](N3CCCC3)C2)s1,Percent Effect,"30.3 µM, […]",20.14%
